Experimental data reported in PubChem BioAssay AID687011 (National Center for Advancing Translational Sciences (NCATS), 2013).
Calls of active or inactive are those of the source.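 Rule for the calls: active = significant body weight gain in treated spinal muscular atrophy model mice compared with vehicle-treated controls; inactive = no significant body weight gain.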

Assay: Extended Characterization of SMN2 Inhibitors: Body Weight Studies
Settings: SMNdelta7 SMA mice, 50 mg/kg ip
Description: Spinal muscular atrophy (SMA) is caused by insufficient levels of the survival motor neuron protein SMN. The SMN locus on chromosome 5q13 contains two inverted copies of SMN called SMN1 and SMN2 which are 99% identical at the amino acid level. SMN1 is a fully functional protein and SMN2 skips exon 7 90% of the time. Skipping of exon 7 produces non-functional protein product. 10% of the SMN2 protein includes exon 7 and is fully functional. In the SMA disease state, mutations in the SMN1 locus are the cause of the disease state. Because only 10% of SMN2 is of the fully functional form, it is not sufficient to overcome the deficiency produced by the loss of the SMN1 product. A therapy that either increase the amount of SMN2 product made or to increase the inclusion of exon 7 has been proposed for the treatment of SMA. We have previously filed a probe report and have now done further SAR and further characterized the resulting compounds in mice studies. Here we tested the new compound to see if there was an improval in body weight when administered to SMNdelta7 SMA mice. NIH Chemical Genomics Center [NCGC] NIH Molecular Libraries Probe Production centers Network [MLPCN] MLPCN Grant: R03 MH084179 Assay Submitter (PI): Elliot Androphy […]
For O=C(O)C1CCN(c2ncc(-c3ccc4c(c3)OCCCO4)s2)CC1, the outcome was “active; yes”.
